Screening results from PubChem.
In the library only some 0.69% were active in any assay of this set; here they are far more common.
Abeta yeast res – qHTS for compounds that reverse cellular toxicity of Amyloid beta (A-beta) peptide in yeast: Primary Screen; yeast expressing A-beta42, growth rescue, OD600, 48 h; response scale: 0% DMSO, 100% iron-clioquinol control; 410,000 tested, 0.063% active; Potency, µM (series often up to 46.1 µM), actives largely listed as activators; AID 1347071, 2019; further: nearly all actives have a fitted effect of over 55% in size
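Growth rescue measured by 600 nm absorbance after 48 h yeast culture at 30 C with compound. Values normalized between DMSO and an equimolar ferric chloride plus clioquinol control.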
PINK1 expr mod – A Quantitative High throughput Screen to Identify Chemical Modulators of PINK1 Expression; PINK1 immunofluorescence, high-content cytometry, 24 h; Potency, µM (titrated, usually from 76.6 µM), hits mostly activators; 410,000 tested, 0.2% active; AID 624263, 2012; active means well fitted activation curve with a large enough effect; inconclusive means small, poorly fitted or top-dose-only effect; cell line not stated here; further: nearly all actives have a fitted effect of over 65% in size
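A stable cell line was treated with compounds at 5 concentrations for 24 hours, with CCCP as control. PINK1 levels and mitochondrial localization were measured by immunofluorescence with mitochondrial, cell and nuclear markers after fixation, read by laser-scanning cytometry.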
Vif-A3G inh – qHTS for Inhibitors of Vif-A3G Interactions: qHTS; DNA dC->dU-editing enzyme APOBEC-3G (Homo sapiens), Q9HC16; 410,000 tested, 0.076% active; AID 602310, 2012; HeLa A3G-eYFP + Vif (tagged APOBEC3G with the HIV-1 protein that degrades it), YFP fluorescence, overnight; Potency, µM (series often up to 46.1 µM), most hits filed as inhibitors; further: nearly all actives have a fitted effect of over 60% in size
Target sequence (Q9HC16 whole entry, looked up): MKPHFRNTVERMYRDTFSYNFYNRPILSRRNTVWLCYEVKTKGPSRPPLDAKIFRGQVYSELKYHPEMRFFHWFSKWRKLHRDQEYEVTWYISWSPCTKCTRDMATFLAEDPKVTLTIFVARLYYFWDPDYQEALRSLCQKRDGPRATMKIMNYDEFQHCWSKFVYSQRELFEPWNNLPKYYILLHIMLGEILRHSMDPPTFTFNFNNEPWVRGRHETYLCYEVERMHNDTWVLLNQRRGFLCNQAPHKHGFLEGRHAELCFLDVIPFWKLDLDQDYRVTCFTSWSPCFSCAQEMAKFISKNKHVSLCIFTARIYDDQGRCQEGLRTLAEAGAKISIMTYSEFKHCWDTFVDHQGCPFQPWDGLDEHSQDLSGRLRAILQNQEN
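HeLa cells stably expressing Vif and C-terminally eYFP-tagged A3G, seeded overnight at 37 deg C, then exposed to compound by pintool overnight at 37 deg C. Rise in yellow fluorescence (Ex 488/Em 500-530, Acumen) marks blocked Vif-driven A3G degradation.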
GRP78 ERSR act – qHTS for Inducers of the Endoplasmic Reticulum Stress Response (ERSR) in Human Glioma: qHTS. U87-MG GRP78 promoter luciferase reporter, 16 h. Potency, µM, actives largely listed as activators. 420,000 tested, 0.02% active; further: series mostly up to about 76 µM; nearly all actives have a fitted effect of over 35% in size
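ERSR induction read as luciferase luminescence (Bright-Glo, 10 min at room temperature) in stably transfected human U87-MG glioma cells exposed to compounds for 16 h, using GRP78 as sensor.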
FUS yeast rescue – qHTS for Suppressors of FUS Proteinopathy: Primary screen using FUS-linked yeast assay. S. cerevisiae FUS-expressing, growth rescue, OD600, 24 h. Potency, µM (series often up to 76.6 µM), hits mostly activators. 390,000 tested, 0.24% active. AID 1347120, 2019; further: nearly all actives have a fitted effect of over 55% in size
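S. cerevisiae expressing FUS from galactose induction served as the toxicity model. Growth after 24hr at 30C, read as absorbance at 600 nm, indicates suppression of toxicity; compounds dosed at several concentrations.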
Vif-APOBEC3F blk – qHTS for Inhibitors of Vif-A3F Interactions: qHTS; HeLa A3F-eYFP + Vif (tagged APOBEC3F with the HIV-1 protein that degrades it), YFP fluorescence increase; Potency, µM (doses to about 46.1 µM); 390,000 tested, 0.2% active; AID 602313, 2012; further: nearly all actives have a fitted effect of over 65% in size
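HeLa cells stably expressing A3F-eYFP plus Vif, plated and incubated overnight at 37 deg C, then exposed to compounds overnight at 37 deg C. Blocked degradation read as raised yellow fluorescence (Ex 488/Em 500-530).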
Numbers stand for hits; n = inactive; u = inconclusive; x = not tested or not shown. Unless noted, the call rests on the fitted dose curve; in most records, active means well fitted curve in the direction sought with a large enough effect; inconclusive means small, poorly fitted or top-dose-only effect, or another doubt; inactive means no such curve, though single readings can be large; an effect the other way counts as inactive or inconclusive.

SMILES	Abeta yeast res	PINK1 expr mod	Vif-A3G inh	GRP78 ERSR act	FUS yeast rescue	Vif-APOBEC3F blk
CCn1c(-c2cccc(OC)c2)nc2cc(NC(C)=O)cc(C(=O)N(C)CC3COCCO3)c21 (stereo not given)	x	n	x	n	x	x
CN(C)c1ccc(/C=C/c2nc3ccccc3c(=O)[nH]2)cc1	n	n	n	n	n	10µM
O=[N+]([O-])c1ccc(NN=Cc2ccc(O)cc2)nc1	n	n	n	n	n	n
CC(=O)Nc1ccc(NC(=O)Cc2sc(-c3cccnc3)nc2-c2ccc(C)cc2)cc1	n	n	n	u	28.2µM	n
COc1ccc(-n2c(SCc3nc4ccccc4[nH]3)nc3ccccc3c2=O)cc1	x	x	x	x	35µM	x
CCc1ccc(C2C(C#N)=C(N)SC(N)=C2C#N)cc1	n	n	u	n	u	u
CN1CCC(OC(=O)c2cc3cc(Cl)cc(Cl)c3oc2=O)CC1	n	n	11µM	n	n	n
NC1=NC(=O)/C(=C/c2ccccc2OCC(=O)Nc2ccc(F)cc2)S1	n	n	n	n	n	n
C#CCOCCOCCOCCNc1nc(N2CCN(C(=O)CCCCCCCCCCNC(=O)[C@H](CCC(=O)O)n3cc(CCCCCN)nn3)CC2)nc(N2CCN(C(=O)CCCCCCCCCCNC(=O)[C@@H]([C@H](C)O)n3cc(C)nn3)CC2)n1	n	n	n	n	12.6µM	n
CC(C)c1ccc(CN2CCC3(CCC(CNC(=O)c4ccn(C)n4)O3)CC2)cc1 (stereo not given)	x	n	x	n	x	x
Cc1nnc(SCC(=O)Nc2cc(-c3cc(C)c(C)cc3C)nn2-c2ccccc2)s1	n	n	n	n	25µM	n
CN(C)c1ccc(/C=C(\C#N)c2nc3ccccc3c(=O)[nH]2)cc1	n	n	u	n	n	5µM
Oc1ccc2ccccc2c1/C=N/Nc1ccccc1	n	n	u	n	x	n
N#CC1=C(S)N(c2ccc(F)cc2)C2(CCCCC2)NC1=O	n	n	n	n	n	11µM
NC(=O)[C@@H]1CCCN1C(=O)c1cc(NC(=O)c2ccccc2)cc2ncn(C3CCCC3)c12	x	n	x	n	x	x
O=C(NCc1ccncc1)c1cnn(-c2ncc3c(n2)-c2ccccc2CC3)c1C1CC1	x	n	x	n	x	x
COc1ccc2ccccc2c1CN1CCc2nnc(CNC(=O)c3cccc(F)c3)n2CC1	x	n	x	n	x	x
N#C/C(=C\c1ccc(Cl)cc1)C(=O)Nc1cccnc1	13µM	n	n	n	n	n
COc1ccc(S(=O)(=O)N(C)C[C@H]2Oc3ccc(NC(=O)Cc4ccccc4)cc3C(=O)N([C@H](C)CO)C[C@@H]2C)cc1	n	n	n	n	28µM	n
COc1cc(/C=C2\C(=N)N3N=C(S(C)(=O)=O)SC3=NC2=O)ccc1OC(=O)c1ccco1	x	n	n	n	n	7.1µM
C[C@H](CO)N1C[C@H](C)[C@@H](CN(C)S(=O)(=O)c2ccccc2)Oc2c(NC(=O)NC3CCCCC3)cccc2C1=O	n	n	n	n	32µM	n
O=C(Nc1ccc(N2CCOCC2)nc1)c1ccc(Cl)cc1	n	n	n	n	n	n
COc1ccc2c(c1)OC(C)CN(CCC(=O)NCC1OCCc3ccccc31)C2 (stereo not given)	x	n	x	n	x	x
O=C(c1ccnc(-n2cnnn2)c1)N1CCOc2ccc(C(O)CCc3ccccc3)cc2C1 (stereo not given)	x	n	x	n	x	x
Nc1c(C(=O)C2CC2)sc2nc(-c3cccs3)cc(C(F)(F)F)c12	n	u	n	n	x	0.63µM
